High-throughput results as filed in PubChem.
A selection: hits, their analogues and other compounds. The true share with any hit is near 8%.
Coupling enz: counter-screen for Giardia aldolase inhibitors: coupling enzyme system. coupling enzyme system counterscreen, AmpLite Red fluorescence. activity change, negative = inhibition, % at 58.2 µM, hits read low. 0.67% of 290,000 active. AID 2472; in the data active = activity change below about -30%
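Fluorescence at 525 nm excitation and 598 nm emission measured inhibition of the coupled detection system without aldolase. Compounds (at 57.5 uM final) were preincubated 10 min at room temperature with coupling enzyme reagent before a 20 min substrate/AmpLite Red step.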
VP16 counter: Gal4-VP16 reporter inhibition counter-screen; Drosophila S2 Gal4-VP16 UAS-luciferase, luminescence, 20 h; Potency, µM (titrated, usually from 53.6 µM), most hits filed as inhibitors; 3.5% of 310,000 active;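 note: Gal4-VP16 expression switched on by copper sulfate through the metallothionein promoter; nearly all actives have a fitted effect of over 50% in size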
ELG1 repair inh: blocks ELG1-dependent DNA repair in HEK293T cells; HEK293T ELG1-luciferase reporter, luminescence, 16 h; DNA damage induced by 5-fluorouridine; Potency, µM (highest dose often 46.1 µM), hits mostly inhibitors; 2.3% of 330,000 active; note: nearly all actives have a fitted effect of over 55% in size
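Luminescence from the luciferase reporter, measured 30 min after ONE-Glo reagent at room temperature, was the read-out. Beforehand, 2,000 cells per well were exposed for 16 hr at 37 °C to 5-fluorouridine together with compound or vehicle.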
TSHR antagonist: antagonists of human thyroid stimulating hormone receptor; activity change, negative = inhibition, % at 11.5 µM; 0.2% of 330,000 active; TSHR-expressing cells, TSH-stimulated cAMP HTRF, 2 h; active compounds read low; AID 504810;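 active = activity change below a set negative limit, meaning inhibition stronger than a set level, cut at about -70% in these data; inconclusive = activity change between two set negative limits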
Target sequence (P16473 whole entry, looked up): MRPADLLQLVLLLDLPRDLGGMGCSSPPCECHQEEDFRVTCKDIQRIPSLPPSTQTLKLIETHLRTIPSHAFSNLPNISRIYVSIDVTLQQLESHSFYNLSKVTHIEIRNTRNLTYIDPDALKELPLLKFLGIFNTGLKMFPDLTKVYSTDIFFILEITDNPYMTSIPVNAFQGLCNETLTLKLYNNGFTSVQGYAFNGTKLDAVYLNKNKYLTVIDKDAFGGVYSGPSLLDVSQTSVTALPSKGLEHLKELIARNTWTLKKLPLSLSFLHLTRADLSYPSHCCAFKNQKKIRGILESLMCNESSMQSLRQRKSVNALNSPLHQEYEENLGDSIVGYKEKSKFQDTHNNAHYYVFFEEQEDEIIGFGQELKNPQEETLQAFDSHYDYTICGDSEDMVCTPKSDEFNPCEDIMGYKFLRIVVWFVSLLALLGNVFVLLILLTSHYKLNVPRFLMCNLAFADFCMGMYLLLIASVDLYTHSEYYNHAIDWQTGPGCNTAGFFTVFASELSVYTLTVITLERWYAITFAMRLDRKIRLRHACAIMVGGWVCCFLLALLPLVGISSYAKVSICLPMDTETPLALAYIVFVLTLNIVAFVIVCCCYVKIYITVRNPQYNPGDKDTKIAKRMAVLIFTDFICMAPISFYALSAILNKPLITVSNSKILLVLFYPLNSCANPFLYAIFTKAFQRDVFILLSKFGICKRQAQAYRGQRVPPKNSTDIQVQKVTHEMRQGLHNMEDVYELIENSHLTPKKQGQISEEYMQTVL
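Freshly harvested TSHR cells receive pin-tooled compound, then EC80 TSH at 4nM final. After 2 hours at 37 deg C, antibody in lysis buffer and cAMP-d2 are added; 30 minutes at ambient temperature precede the HTRF read.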
RORgamma inh: inhibitors of mouse ROR gamma transcriptional activity. AID 2551. 5.4% of 310,000 active. P51450. Drosophila S2 Gal4-RORgamma UAS-luciferase reporter, 20 h. Potency, µM (titrated, usually from 53.6 µM), actives largely listed as inhibitors; note: nearly all actives have a fitted effect of over 60% in size
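Luminescence from a UAS-regulated Photinus luciferase reporter in stably transfected Drosophila Schneider cells is measured; decreased signal marks ROR gamma inhibition. Fusion expression is induced by 700 uM copper sulfate for 20 hr.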
Large screens that a line does not name were inactive. Unless noted, calls come from the whole dose curve; as a rule, active = well fitted curve in the direction sought with a large enough effect; inconclusive = small, poorly fitted or top-dose-only effect, or another doubt; inactive = no such curve, though single readings can be large; an effect the other way counts as inactive or inconclusive.

C/C(=N\O)C(=O)NCc1ccccn1	none (no result: VP16 counter)
CCCC(=O)Oc1ccc(C2NC(=O)c3ccccc3O2)cc1OC (stereo unspecified)	none
O=C(CSc1nc(Nc2ccccc2)nc(N2CCOCC2)n1)Nc1cccc([N+](=O)[O-])c1	ELG1 repair inh 21µM, RORgamma inh inconclusive (no result: Coupling enz)
CN(C1=C(N2CCOCC2)C(=O)c2ccccc2C1=O)c1ccccc1	Coupling enz -40, RORgamma inh 14µM
Oc1ccc2ccccc2c1C=Nc1ccccc1Br	RORgamma inh 12.6µM
O=C(c1ccc(Cl)c(S(=O)(=O)N2CCCCCC2)c1)N1CCN(c2ccccn2)CC1	ELG1 repair inh 21µM
COc1cc(/C=C2\CCc3c2nc2ccccc2c3C(=O)O)cc(OC)c1OC	VP16 counter inconclusive, ELG1 repair inh inconclusive, RORgamma inh 10µM
COc1c(/C=N/Nc2ccc([N+](=O)[O-])cc2[N+](=O)[O-])c(C)nn1-c1ccccc1	none
CC1C(=O)N(c2ccc(S(=O)(=O)N(C)C)cc2)C1(/C=C/c1ccccc1)C(=O)NC1CCCC1 (stereo unspecified)	VP16 counter inconclusive
COc1cc(NC(=O)c2cc3ccccc3cc2OC)ccc1NC(=O)c1cccs1	ELG1 repair inh 15µM (no result: Coupling enz)
COc1ccc(NC(=O)CSc2nc3[nH]c(=O)[nH]c(=O)c3s2)cc1OC	ELG1 repair inh inconclusive, TSHR antagonist -73
COc1ccccc1CCN1CCCC(CN(C)CC(C)(C)CO)C1 (stereo unspecified)	none
CCN(CCNC(=O)C1CCN(Cc2nc(-c3ccc(Cl)cc3)oc2C)CC1)c1ccccc1	VP16 counter inconclusive, ELG1 repair inh 16.4µM, RORgamma inh inconclusive
CCOc1cccc(/C=N/NC(=S)Nc2ccccc2[N+](=O)[O-])c1O	VP16 counter 11.2µM, ELG1 repair inh inconclusive, RORgamma inh 5.01µM
Cc1nc2cnc(Oc3cccc(Cl)c3)nc2n(C[C@H]2CCCO2)c1=O	RORgamma inh inconclusive (no result: ELG1 repair inh, TSHR antagonist)
Cc1cc(C)c(S(=O)(=O)N2CCOC2CNC(=O)C(=O)NCc2ccncc2)c(C)c1 (stereo unspecified)	none (no result: Coupling enz)
Cc1cc(C(=O)N/N=C/c2cc(Br)cc(Br)c2OC(=O)c2ccccc2)n[nH]1	ELG1 repair inh inconclusive
Cc1cc(NC(=O)CC(C)C)c(=O)n(Cc2ccccc2F)c1	Coupling enz -36
CCN1CCN(C(=S)Nc2cccc(C(F)(F)F)c2)CC1	VP16 counter inconclusive
CCN(CC)S(=O)(=O)c1cccc(-c2n[nH]c(=S)n2Cc2ccccc2)c1	RORgamma inh inconclusive
COc1ccc(CNC(NC(=O)c2ccccc2)(C(F)(F)F)C(F)(F)F)cc1	VP16 counter 10µM, RORgamma inh inconclusive
CC(=O)OC[C@@H]1O[C@@H](O/N=C2/C[C@@H](O)[C@@H](O)[C@@H]3[C@H]4C(=O)N(c5ccc(F)cc5F)C(=O)[C@@H]4CC[C@@H]23)[C@H](OC(C)=O)[C@H](OC(C)=O)[C@@H]1OC(C)=O	none (no result: ELG1 repair inh, TSHR antagonist)
CC(C)C(C)NC(=O)COc1ccc(Sc2ccc(OCC(=O)NC(C)C(C)C)cc2)cc1 (stereo unspecified)	VP16 counter inconclusive, ELG1 repair inh 8.2µM, TSHR antagonist inconclusive, RORgamma inh inconclusive
CCC(C(=O)NCc1cccs1)n1nc(C)n2c(cc3occc32)c1=O (stereo unspecified)	none
Cc1ccc(CN(C(=O)COc2cccc(C)c2C)C2CCS(=O)(=O)C2)o1 (stereo unspecified)	none (no result: Coupling enz)
COc1ccc(CNc2ccc3c(c2)ncn3-c2ccccc2OC)cc1	VP16 counter inconclusive, ELG1 repair inh inconclusive, RORgamma inh 18µM
O=C(CCc1ccccc1)NNC(=S)NCCc1ccccc1	VP16 counter inconclusive, RORgamma inh 7.94µM (no result: Coupling enz)
c1ccc(Cn2c(CNc3nc4ccccc4n3CCN3CCCCC3)nc3ccccc32)cc1	VP16 counter inconclusive, ELG1 repair inh inconclusive, RORgamma inh inconclusive
CCNC(=S)NNC(=O)c1ccccn1	VP16 counter inconclusive, RORgamma inh 8.9µM
COc1cc2c(C#N)c(N3CCc4ccccc4C3)nc(N)c2c(N)n1	Coupling enz -49, ELG1 repair inh inconclusive
CCCN(C(=O)CSc1nnc(-c2ccoc2C)n1N)C1CCS(=O)(=O)C1 (stereo unspecified)	ELG1 repair inh 0.65µM
COc1ccc2cc(C(=O)N/N=C/c3cc(OC)c(OC)c(OC)c3)[nH]c2c1	ELG1 repair inh inconclusive
C/C(=N\NC(=O)c1cc2ccccc2cc1O)c1ccccn1	VP16 counter 0.13µM, ELG1 repair inh inconclusive, RORgamma inh 0.2µM (no result: Coupling enz)
CCOc1ccc(S(=O)(=O)N(C)c2ccc(OCC(=O)NCC3CCCO3)cc2)cc1 (stereo unspecified)	none
NS(=O)(=O)c1ccc(NC(=O)c2ccc(F)cc2F)c(NC(=O)c2ccc(F)cc2F)c1	none
O=C(CCSc1nc2ccccc2s1)N/N=C/c1c(O)ccc2ccccc12	VP16 counter 1µM, RORgamma inh 1.41µM
CC[n+]1ccc(C[n+]2ccccc2)c2ccccc21	Coupling enz -31.8
COC(=O)CNc1nc(C2CC2)nc2c1nnn2Cc1ccccc1Cl	none
Cc1cc(C)nc(N/N=C/c2ccccc2OCc2ccc(Cl)cc2)n1	VP16 counter inconclusive, ELG1 repair inh inconclusive, RORgamma inh 10µM
CCOC(=O)c1ccc(NC(=O)c2nc[nH]c2C(=O)N[C@@H](CC(C)C)C(=O)OCc2ccccc2)cc1	VP16 counter inconclusive, RORgamma inh 1.1µM
COc1ccc(OCC(=O)Sc2ccc(C)cc2)cc1	RORgamma inh 3.2µM
CCN1C(C(=O)c2ccccc2)=C(Nc2ccccc2C)c2ccccc2S1(=O)=O	TSHR antagonist -78.8
Cc1ccc(C(=O)OCN2C(=O)c3ccccc3C2=O)cc1S(=O)(=O)N1CCOCC1	ELG1 repair inh inconclusive (no result: Coupling enz, VP16 counter, RORgamma inh)
COc1cc(-c2nnc(NC(=O)CS(=O)(=O)c3ccc(F)cc3)o2)cc(OC)c1OC	none (no result: Coupling enz, VP16 counter, RORgamma inh)
CCCCCC(=O)Cc1cc(O)cc(O)c1C(=O)Oc1cc(CC(=O)CCCCC)c(C(=O)O)c(OC)c1	none (no result: ELG1 repair inh, TSHR antagonist)
COc1ccc(-c2nnc3n2N=C(c2cc(OC)ccc2OC)CS3)cc1	none (no result: ELG1 repair inh, TSHR antagonist)
C=CC[C@H](CC(=O)N(CCO)Cc1ccccc1)C(=O)N[C@@H](COC(=O)[C@@H](CC=C)CC(=O)OC(C)(C)C)Cc1c[nH]c2ccccc12	ELG1 repair inh 18.3µM (no result: Coupling enz, VP16 counter, RORgamma inh)
CC1=NN(c2ccccc2)C(=O)/C1=C/N(C)C	none
CCOCCCNC(=O)c1oc2ccc3c(c2c1C)C(O)CC(C)(C)O3 (stereo unspecified)	none
O=[N+]([O-])c1ccc(Nc2c3ccccc3nc3ccccc23)cc1	ELG1 repair inh inconclusive, RORgamma inh 22µM
N#Cc1c(N)n[nH]c1-c1cc2c([nH]1)CCCC2	ELG1 repair inh inconclusive, RORgamma inh inconclusive
COc1cccc(OCc2cc(/C=N/Nc3ccc(C(=O)O)cc3)ccc2OC)c1	VP16 counter 7.9µM, ELG1 repair inh inconclusive, RORgamma inh 0.28µM
CC(C)NC(=S)N1CCCN(c2ncccc2[N+](=O)[O-])CC1	none
CCOC(=O)c1c(C)[nH]c(C)c1C(=O)CSc1nc2ccccc2c(=O)n1-c1ccc(F)cc1	ELG1 repair inh inconclusive
CC(NC(=S)NNS(=O)(=O)c1cccc([N+](=O)[O-])c1)c1ccccc1 (stereo unspecified)	VP16 counter 6.31µM, RORgamma inh 7.08µM
CCOc1ccc(N2C(=O)C3C(c4ccc(OC)cc4OC)NC(CCSC)(C(=O)OC)C3C2=O)cc1 (stereo unspecified)	ELG1 repair inh inconclusive
CN1N=C(C(=O)N2CCCC(N3CCN(c4ccc(F)cc4)CC3)C2)CCC1=O (stereo unspecified)	none (no result: Coupling enz)
